Some test systems named below: HCT-15 colon; HT29 colon; SNB-75 CNS; SNB-19 CNS; U251 CNS; PC-3 prostate; SK-MEL-5 melanoma; UACC-62 melanoma; LOX IMVI melanoma; SK-MEL-28 melanoma; EKVX NSCLC; SN12C renal; UO-31 renal; TK-10 renal; ACHN renal; A498 renal; CCRF-CEM leukemia; MOLT-4 leukemia; CAKI-1 renal.
Holding throughout (test): NCI-60 one-dose screen, 48 h (100 = growth as untreated, 0 = no growth, -100 = all killed)
Conditions in all cases: 10 µM unless noted

The panel holds about 83,000 compounds, 20% with a hit somewhere; the sample as a whole holds those more often.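 Single-dose data. Exposure time 48 hours. Values below 10 considered active.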 A number with no mark means an inactive call. The source made the active and inactive calls.

As to `Nc1nc(Nc2ccccc2)c(C=Nc2ccccc2)c(=O)[nH]1`, the growth is 96.9% in the test with HCT-15 colon; 101% in the test on HT29 colon; 80.3% in the test with SNB-75 CNS; 89.1% in the test on SNB-19 CNS; 89.1% with U251 CNS; 87.5% in the test with PC-3 prostate. Moreover, the growth in the test with SK-MEL-5 melanoma is 98.4%; in the test on UACC-62 melanoma, 84.3%; in the test on LOX IMVI melanoma, 87.1%; with SK-MEL-28 melanoma, 109%; with EKVX NSCLC, 89.1%; in the test with SN12C renal, 91%. For the same compound, the growth in the test with UO-31 renal is 61%; with TK-10 renal, 116%; in the test on ACHN renal, 83.4%; in the test with A498 renal it was 86.3%; in the test with CCRF-CEM leukemia, 92.1%; with MOLT-4 leukemia, 81.2%.

Turning to `C=CCN1C(=O)c2cccc3c(-c4ccc5c(c4)ncn5C4CCCCC4)ccc(c23)C1=O`, the growth in the test with HCT-15 colon was 44.9%; in the test on HT29 colon, 23.4%; in the test on SNB-75 CNS it was 50.2%; with SNB-19 CNS, 76.1%; with U251 CNS, 52%; with PC-3 prostate, 22.8%. Also, the growth was -27.8% (active) with SK-MEL-5 melanoma; 44% with UACC-62 melanoma; 50.3% in the test on LOX IMVI melanoma; 76.7% with SK-MEL-28 melanoma; 52.9% with EKVX NSCLC; 61.5% with SN12C renal. Further, the growth is 34.5% in the test on UO-31 renal; 69.9% in the test with TK-10 renal; 55.3% with ACHN renal; 52.2% with CAKI-1 renal; 33% with CCRF-CEM leukemia; 5.4% (active) in the test on MOLT-4 leukemia.

`CN1CCN(c2nc(C3=C(c4c[nH]c5ccccc45)C(=O)NC3=O)c3ccccc3n2)CC1`: the growth in the test with HCT-15 colon was 85.3%; in the test with HT29 colon, 11.6%; in the test with SNB-75 CNS, 79.4%; with SNB-19 CNS, 87.5%; in the test on U251 CNS it was 69.4%; with PC-3 prostate, 108%. Also, the growth was 45.6% in the test on SK-MEL-5 melanoma; 6.81% (active) with UACC-62 melanoma; 80.4% with LOX IMVI melanoma; 3.91% (active) in the test with SK-MEL-28 melanoma; 82.6% in the test on EKVX NSCLC; 92.3% in the test with SN12C renal. Moreover, the growth in the test with UO-31 renal is 64%; in the test with TK-10 renal, 47.3%; with ACHN renal, 70.2%; with CAKI-1 renal it was 54.9%; in the test with CCRF-CEM leukemia it was 100%; in the test on MOLT-4 leukemia, 74.7%.

As to `CC1(O)CC(c2nc(-c3ccc4ccc(-c5ccccc5)nc4c3)c3c(N)nccn23)C1` (centres undefined), the growth is 21.1% in the test with HCT-15 colon; 5.34% (active) in the test on HT29 colon; 32% in the test with SNB-75 CNS; 64.7% with SNB-19 CNS; 56.7% in the test with U251 CNS; 35.3% in the test on PC-3 prostate. The growth is 15% in the test on SK-MEL-5 melanoma; 39.9% in the test on UACC-62 melanoma; 34.7% in the test on LOX IMVI melanoma; 40.7% in the test with SK-MEL-28 melanoma; 58.8% in the test with EKVX NSCLC; 41.7% with SN12C renal. Further, the growth was 6.56% (active) in the test on UO-31 renal; 42.6% in the test on TK-10 renal; 31.7% in the test on ACHN renal; -3.83% (active) in the test on A498 renal; 27.1% in the test on CCRF-CEM leukemia; 12.9% in the test with MOLT-4 leukemia.

Turning to `CC(=O)O[C@]1(C)C[C@H](O)[C@]2(O)C=CO[C@H](O[C@@H]3O[C@H](CO)[C@@H](O)[C@H](O)[C@H]3O)[C@@H]21`, the growth in the test on HCT-15 colon is 99.1%; in the test with HT29 colon it was 103%; in the test with SNB-75 CNS it was 83.3%; with SNB-19 CNS, 99.6%; with U251 CNS it was 99.8%; in the test on PC-3 prostate, 103%. The growth in the test with SK-MEL-5 melanoma is 103%; in the test with UACC-62 melanoma it was 100%; with LOX IMVI melanoma it was 105%; in the test on SK-MEL-28 melanoma it was 112%; in the test with EKVX NSCLC it was 92.7%; in the test with SN12C renal it was 101%. In addition, the growth was 90.6% in the test with UO-31 renal; 95.9% in the test with TK-10 renal; 108% in the test with ACHN renal; 110% with A498 renal; 109% in the test on CCRF-CEM leukemia; 97.5% with MOLT-4 leukemia.

On to `C[C@@H](N)c1ccc(C(=O)Nc2ccnc3[nH]ccc23)cc1`, for which the growth in the test with HCT-15 colon is 68.3%; in the test with HT29 colon it was 32%; in the test on SNB-75 CNS, 6.4% (active); in the test with SNB-19 CNS, 60.7%; in the test on U251 CNS, 46.7%; in the test on PC-3 prostate, 44.9%. Moreover, the growth in the test on SK-MEL-5 melanoma is 67.8%; with UACC-62 melanoma it was 82.1%; in the test on LOX IMVI melanoma, 45.5%; in the test with SK-MEL-28 melanoma it was 63%; with EKVX NSCLC it was 67%; with SN12C renal, 51.8%. In addition, the growth is 13.4% in the test on UO-31 renal; 46.2% in the test on TK-10 renal; 36.7% with ACHN renal; 56.9% in the test on A498 renal; 25.5% in the test with CCRF-CEM leukemia; 42.2% with MOLT-4 leukemia.

For `CCn1cc(-c2ccnc3[nH]c(-c4cccc(CN(C)C)c4)cc23)c(-c2ccc(NC(=O)N(C)C)cc2)n1`, the growth with HCT-15 colon was 24.6%; in the test on HT29 colon it was -7.89% (active); with SNB-75 CNS, -52.6% (active); in the test on SNB-19 CNS, 55%; with U251 CNS it was 38.2%; in the test on PC-3 prostate it was 30.6%. Besides, the growth was 37.5% in the test with SK-MEL-5 melanoma; 39.9% with UACC-62 melanoma; -76.9% (active) in the test with LOX IMVI melanoma; 45.2% in the test with SK-MEL-28 melanoma; 55.4% in the test on EKVX NSCLC; 24.1% with SN12C renal. Further, the growth in the test on UO-31 renal was -10.7% (active); with TK-10 renal, 44.3%; in the test with ACHN renal, 15.4%; in the test on CAKI-1 renal, 6.96% (active); in the test on CCRF-CEM leukemia, 4.15% (active); in the test on MOLT-4 leukemia, 7.17% (active).

On to `CC(C)(C)c1cnc(CSc2cnc(NC(=O)C3CCNCC3)s2)o1`, for which the growth in the test on HCT-15 colon was 22.8%; in the test with HT29 colon it was -9.89% (active); in the test on SNB-75 CNS it was -39.5% (active); in the test with SNB-19 CNS it was 12.4%; with U251 CNS, 2.2% (active); in the test with PC-3 prostate, 0.914% (active). In addition, the growth was -47.2% (active) in the test with SK-MEL-5 melanoma; -49.7% (active) in the test on UACC-62 melanoma; 6.56% (active) with LOX IMVI melanoma; -12.8% (active) in the test on SK-MEL-28 melanoma; 22.7% in the test on EKVX NSCLC; 11.8% in the test on SN12C renal. Moreover, the growth was -4.7% (active) with UO-31 renal; 5.16% (active) in the test with TK-10 renal; 9.41% (active) with ACHN renal; -31.7% (active) with A498 renal; 7.55% (active) in the test on CCRF-CEM leukemia; 0.905% (active) with MOLT-4 leukemia.
